Source: the supplement of paper PMC6555819

The sequences below were run on VDR:RXRa (NR concentration 270 nM, RXRa partner concentration 90 nM) (assay: PBM binding z-score (relative to random genomic background probes); higher = stronger binding; sequences stand for … in GC…GCGATTGACAGCGTAGAATGAAGG).
Protocol: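 Protein-binding microarray (Agilent 4x180K custom design, double-stranded 60-nt probes: 5' GC cap, 34-nt variable region, 24-nt constant primer region; full probe sequence given). Purified or IVT nuclear receptor:RXRα heterodimers (3:1 NR:RXRα, mostly 270:90 nM) or homodimers were incubated for 1 h in PBS with 2% milk and no ligand, then detected with Alexa488 antibodies. Fluorescence from o1-orientation probes (~5 replicates averaged) was converted to z-scores against 500 random hg19 background probes. Variable regions are seed direct-repeat (DR0–DR5) sites, all their single-nucleotide variants and half-site ablations.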

| Sequence | PBM binding z-score |
| --- | --- |
| GGAACGAGGGCAAGTTGAGAGCAGAGTTTGATGG | 0.881 |
| TTACCGAGGTGAGCTGAGGTCGTTGATCCAACTC | 4.51 |
| ATACCAAGCTGATCGTGAGGTCGTTGATACTAAC | 1.38 |
| TCGAGTAGGTTGGTCGGGGCATTCAGCCAACATA | 0.314 |
| CATACTGGGCCACGAAAGGTCATTGATTCAGTGA | 4.3 |
| GCTTGTAGATCAAGGTTAGGAAAGACTAAGCTAA | -0.45 |
| CCTTACGGGTCAAGGTTAAAGCACGGGTGGTACG | 3.5 |
| AGAATGAGGTTAAGATCATGGAAACAGAATACAT | 1.28 |
| GATACAGGCTCAAGGCCAGAGTACGCGTATTGAT | -0.543 |
| CCAACTAGGTCACGAAAGGTCAAAGTCGAATGAC | 6.81 |
| CCTCGGAGGACAACAAGAGGTCAGAGCTGCCAGA | 2.88 |
| GCTAGGAGGACAAGGTCAGAGCTTTGTCCGTAGA | 1.4 |
| TAGCCTAGGTCAGACCGGGCCAGTATACGCTATA | 0.854 |
| CCGAATAGGTTATGGGGCATTCAGGCAACGGTGA | 0.258 |
| ATCGAAAGGTCTACGAGGTGAGTATACACCGTTT | 1.6 |
| CCAGACAGGTGTGAAGGTAACTCAGCCTCGATTA | -0.322 |
| CGAAATAGGTCAAGGACAGTGAATCTCCGCACGC | 2.46 |
| CCCAGCAGGCCAATCTGGGTCACTCAAGGCTTGA | 0.284 |
| TTACCAAGGTGAAAGGTCGTTGGTGCACGCCTTG | 3.5 |
| ATACCAAGGTGATCGTAAGGTCGTTGATACTAAC | 2.74 |

| Sequence | PBM binding z-score |
| --- | --- |
| GGAACGAGGGCAAAGTTGCTAGCATCTGTCGACG | 1.01 |
| CGAACTAGGTCATCCAGGAAAGTGAATACATTGA | 2.24 |
| ATCGAAAGGTCGAAGGTAAGTATACCCACCCGAA | 2.51 |
| TAGCATAGGTCATTCAGGGGCCAGTATAGAAAGC | 4.18 |
| TCTTATAGGTAAACAGGTGAAAGTCCGTAAGTTA | 1.17 |
| CGTTCAAGGTCAGAGAGGTCAGTGAATGCCGAGT | 7.5 |
| CCTCGGACGACAGAAGGTCAGAGCTGTCCGCTTT | 0.84 |
| TCTTGTAGATCAATCGAGGTTAAGAAAGTGCGCT | 1.75 |
| GCTGCTAGGACAGGTTGGTCAGCTAACGGGTACG | -0.674 |
| GCGACTGGGGCAAAGCAGGTTTCCATAAGGTTGG | -0.475 |
| CCTAGCAGGACAGGGTCACTCAAGCATTTCGCTT | 2.9 |
| ACTAGCAGGCCAAGTGTCACTCAAGATTAGTCCG | -0.322 |
| ATATGCAGGTTAGCTGGGGTCATTCAGACTAGGC | 6.21 |
| GCATAAAGGTAATACAAGGTGAAAGTCCGATTGT | 1.05 |
| AGTCATAGTTCAGGACGAGGTAACGTAAAGCACG | 0.92 |
| CCTTACGGGTCACGAGGATATAGCACGACGAGCG | 3.9 |
| GCTAGTTGGTCAGTAAAAGGTAACACACCGGTCG | 0.0911 |
| GCTCAGAGGACAAGGTCAGAGCTTTGTCCGTAGA | 1.69 |
| CCTCACGGGTCACTCCAGGTTATAGCATCGGAGT | 4.07 |
| ATATGTAGGTTAGCTGGGGTCATTCAAACTAGGC | 6.37 |
